Test results published in PubChem BioAssay AID1159580 (chemical genetic matrix, 2015).
Hit rate of the full screen: of about 5,500 compounds, about 2,000 (36%) were called active. Another 18% or so got no clear call; they are omitted. Rule as the data show it: active = normalized growth mostly below about 0.91 (no sharp cut-off); inconclusive = no clear call, values can overlap the other calls; inactive = mostly above about 0.92. Some of the results follow.

Test: chemical genetic growth profiling, strain panel (AID 1159580);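 also: tested at 20 µM; growth read once vehicle control cultures reached saturation at 30 °C; 1 = growth at the plate median or of vehicle wells; lower values mean less growth of the strain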
Details: growth OD

Measured: normalized growth

COc1ccc2c(=O)c(CC(=O)O)coc2c1
inactive: S. cerevisiae deletion strains, locus YJR066W, strain TOR1, active compounds read low 0.902 | S. cerevisiae deletion strains, locus YJR075W, strain HOC1, active compounds read low 1.01 | S. cerevisiae deletion strains, locus YKL009W, strain mrt4, active compounds read low 0.981 | S. cerevisiae deletion strains, locus YKL068W, active compounds read low 0.993 | S. cerevisiae deletion strains, locus YKL085W, strain MDH1 (second series), active compounds read low 1.01 | S. cerevisiae deletion strains, locus YKL085W, strain MDH1, active compounds read low 1.01 | S. cerevisiae deletion strains, locus YKL160W, strain elf1, active compounds read low 1.04 | S. cerevisiae deletion strains, locus YKL190W, strain CNB1, active compounds read low 1 | S. cerevisiae deletion strains, locus YKR001C, strain vps1, active compounds read low 1.03 | S. cerevisiae deletion strains, locus YKR026C, strain gcn3, active compounds read low 0.985 | S. cerevisiae deletion strains, locus YKR091W, strain srl3, active compounds read low 0.99 | S. cerevisiae deletion strains, locus YLL001W, strain dnm1, active compounds read low 1 | S. cerevisiae deletion strains, locus YLL026W, active compounds read low 0.982 | S. cerevisiae deletion strains, locus YLL041C, strain sdh2, active compounds read low 0.98 | S. cerevisiae deletion strains, locus YLR027C, strain aat2, active compounds read low 0.977 | S. cerevisiae deletion strains, locus YLR039C, strain RIC1, active compounds read low 1.07 | S. cerevisiae deletion strains, locus YLR058C, strain SHM2, active compounds read low 0.999 | S. cerevisiae deletion strains, locus YLR102C, strain apc9, active compounds read low 0.992 | S. cerevisiae deletion strains, locus YLR113W, strain HOG1, active compounds read low 0.992 | S. cerevisiae deletion strains, locus YLR221C, strain rsa3, active compounds read low 0.966 | S. cerevisiae deletion strains, locus YLR258W, strain gsy2, active compounds read low 0.992 | S. cerevisiae deletion strains, locus YLR262C, strain YPT6 (second series), active compounds read low 1 | S. cerevisiae deletion strains, locus YLR262C, strain YPT6, active compounds read low 1.03 | S. cerevisiae deletion strains, locus YLR268W, strain sec22, active compounds read low 1.02 | S. cerevisiae deletion strains, locus YLR320W, strain mms22, active compounds read low 0.972 | S. cerevisiae deletion strains, locus YLR330W, strain CHS5, active compounds read low 1.01 | S. cerevisiae deletion strains, locus YLR342W, strain FKS1 (second series), active compounds read low 1.05 | S. cerevisiae deletion strains, locus YLR342W, strain FKS1, active compounds read low 0.989 | S. cerevisiae deletion strains, locus YLR357W, strain rsc2, active compounds read low 0.988 | S. cerevisiae deletion strains, locus YLR370C, strain arc18, active compounds read low 0.974 | S. cerevisiae deletion strains, locus YLR371W, strain rom2, active compounds read low 0.997 | S. cerevisiae deletion strains, locus YLR384C, strain iki3, active compounds read low 0.966 | S. cerevisiae deletion strains, locus YLR418C, strain cdc73, active compounds read low 0.971 | S. cerevisiae deletion strains, locus YML016C, strain PPZ1, active compounds read low 1 | S. cerevisiae deletion strains, locus YML032C, strain rad52, active compounds read low 1 | S. cerevisiae deletion strains, locus YML120C, strain ndi1, active compounds read low 1 | S. cerevisiae deletion strains, locus YML124C, strain tub3, active compounds read low 0.994 | S. cerevisiae deletion strains, locus YMR058W, strain fet3, active compounds read low 0.983 | S. cerevisiae deletion strains, locus YMR078C, strain ctf18, active compounds read low 0.992 | S. cerevisiae deletion strains, locus YMR125W, strain sto1, active compounds read low 1 | S. cerevisiae deletion strains, locus YMR129W, active compounds read low 0.985 | S. cerevisiae deletion strains, locus YMR205C, strain PFK2, active compounds read low 1.05 | S. cerevisiae deletion strains, locus YMR223W, strain ubp8, active compounds read low 0.994 | S. cerevisiae deletion strains, locus YMR231W, strain pep5, active compounds read low 0.972 | S. cerevisiae deletion strains, locus YMR307W, strain GAS1, active compounds read low 1.06 | S. cerevisiae deletion strains, locus YNL067W, strain RPL9B, active compounds read low 0.999 | S. cerevisiae deletion strains, locus YNL071W, strain lat1, active compounds read low 0.986 | S. cerevisiae deletion strains, locus YNL183C, strain NPR1, active compounds read low 0.972 | S. cerevisiae deletion strains, locus YNL209W, strain ssb2, active compounds read low 1.03 | S. cerevisiae deletion strains, locus YNL233W, strain BNI4, active compounds read low 1 | S. cerevisiae deletion strains, locus YNL248C, strain rpa49, active compounds read low 0.984 | S. cerevisiae deletion strains, locus YNL250W, strain rad50, active compounds read low 0.96 | S. cerevisiae deletion strains, locus YNL271C, strain bni1, active compounds read low 0.986 | S. cerevisiae deletion strains, locus YNL298W, strain CLA4, active compounds read low 0.992 | S. cerevisiae deletion strains, locus YNL307C, strain MCK1, active compounds read low 1 | S. cerevisiae deletion strains, locus YNL322C, strain KRE1 (second series), active compounds read low 0.969 | S. cerevisiae deletion strains, locus YNL322C, strain KRE1, active compounds read low 1 | S. cerevisiae deletion strains, locus YNR049C, strain mso1, active compounds read low 0.973 | S. cerevisiae deletion strains, locus YNR052C, strain pop2, active compounds read low 0.952 | S. cerevisiae deletion strains, locus YOL012C, strain htz1 1.05 | S. cerevisiae deletion strains, locus YOL147C, strain pex11, active compounds read low 0.991 | S. cerevisiae deletion strains, locus YOR001W, strain rrp6, active compounds read low 0.917 | S. cerevisiae deletion strains, locus YOR061W, strain CKA2, active compounds read low 1.01 | S. cerevisiae deletion strains, locus YOR069W, strain VPS5, active compounds read low 0.987 | S. cerevisiae deletion strains, locus YOR070C, strain gyp1, active compounds read low 0.981 | S. cerevisiae deletion strains, locus YOR080W, strain dia2, active compounds read low 0.981 | S. cerevisiae deletion strains, locus YOR083W, strain WHI5, active compounds read low 1.04 | S. cerevisiae deletion strains, locus YOR106W, strain vam3, active compounds read low 1.01 | S. cerevisiae deletion strains, locus YOR136W, strain idh2, active compounds read low 0.981 | S. cerevisiae deletion strains, locus YOR144C, strain elg1, active compounds read low 0.993 | S. cerevisiae deletion strains, locus YOR184W, strain ser1, active compounds read low 1.07 | S. cerevisiae deletion strains, locus YOR231W, strain MKK1, active compounds read low 1 | S. cerevisiae deletion strains, locus YOR265W, strain rbl2, active compounds read low 0.973 | S. cerevisiae deletion strains, locus YOR270C, strain vph1, active compounds read low 0.978 | S. cerevisiae deletion strains, locus YOR290C, strain snf2, active compounds read low 1.01 | S. cerevisiae deletion strains, locus YOR316C, strain cot1, active compounds read low 0.991 | S. cerevisiae deletion strains, locus YPL051W, strain arl3, active compounds read low 0.996 | S. cerevisiae deletion strains, locus YPL055C, strain LGE1, active compounds read low 1.08 | S. cerevisiae deletion strains, locus YPL078C, strain atp4, active compounds read low 1.03 | S. cerevisiae deletion strains, locus YPL106C, strain sse1, active compounds read low 1.03 | S. cerevisiae deletion strains, locus YPL240C, strain hsp82, active compounds read low 0.974 | S. cerevisiae deletion strains, locus YPL241C, strain CIN2, active compounds read low 1.01 | S. cerevisiae deletion strains, locus YPL256C, strain CLN2, active compounds read low 0.983 | S. cerevisiae deletion strains, locus YPR119W, strain clb2, active compounds read low 0.985 | S. cerevisiae deletion strains, locus YPR141C, strain kar3, active compounds read low 0.99 | S. cerevisiae deletion strains, locus YPR163C, strain tif3, active compounds read low 0.995 | S. cerevisiae deletion strains, locus YPR167C, strain met16, active compounds read low 0.976 | S. cerevisiae deletion strains, strain wtn01, active compounds read low 1.04 | S. cerevisiae strains, strain wild type, active compounds read low 1.02
